{
  "source": "PubChem BioAssay (NCATS)",
  "note": "Inconclusive results are not listed. Entries that show only a call come without a potency. Calls of active or inactive are those of the source. Calls follow the shape of the dose curve; as a rule, active = well fitted activation curve with a large enough effect; inconclusive = small, poorly fitted or top-dose-only effect; inactive = no such curve, though single readings can be large or run the other way. Potency is read from the fitted curve at half-maximal effect.",
  "data": [
    {"molecular_target": "Rap guanine nucleotide exchange factor 3 (Homo sapiens) (UniProt O95398)", "sequence (O95398 whole entry, looked up)": "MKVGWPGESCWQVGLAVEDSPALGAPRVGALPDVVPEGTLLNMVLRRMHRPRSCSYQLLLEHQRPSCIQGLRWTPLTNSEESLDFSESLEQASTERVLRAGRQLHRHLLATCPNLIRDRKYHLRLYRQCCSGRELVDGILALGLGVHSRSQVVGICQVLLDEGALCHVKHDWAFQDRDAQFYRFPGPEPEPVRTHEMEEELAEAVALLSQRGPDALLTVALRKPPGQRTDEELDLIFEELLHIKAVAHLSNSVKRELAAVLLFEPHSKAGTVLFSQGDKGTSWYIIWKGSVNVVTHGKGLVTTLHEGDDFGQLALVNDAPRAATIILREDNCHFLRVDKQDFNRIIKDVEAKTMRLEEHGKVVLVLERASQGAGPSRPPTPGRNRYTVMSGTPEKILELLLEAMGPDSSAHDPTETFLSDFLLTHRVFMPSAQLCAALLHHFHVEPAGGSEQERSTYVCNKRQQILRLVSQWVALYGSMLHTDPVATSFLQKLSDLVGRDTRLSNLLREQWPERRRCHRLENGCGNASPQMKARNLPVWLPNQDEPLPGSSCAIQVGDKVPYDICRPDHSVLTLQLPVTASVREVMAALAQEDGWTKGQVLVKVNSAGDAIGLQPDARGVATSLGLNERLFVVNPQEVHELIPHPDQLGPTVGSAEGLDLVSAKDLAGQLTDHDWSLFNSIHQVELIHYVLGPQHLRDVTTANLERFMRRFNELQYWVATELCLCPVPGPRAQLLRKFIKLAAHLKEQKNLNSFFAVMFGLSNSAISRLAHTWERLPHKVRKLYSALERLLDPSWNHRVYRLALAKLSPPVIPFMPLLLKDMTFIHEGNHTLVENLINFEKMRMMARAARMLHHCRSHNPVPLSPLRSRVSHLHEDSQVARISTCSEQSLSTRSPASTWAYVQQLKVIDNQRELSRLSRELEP", "assay": "Confirmatory qHTS for agonist of cAMP-regulated guanine nucleotide exchange factor 3 (EPAC1) (AID 1645881); also: nearly all actives have a fitted effect of over 75% in size;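 as to activation: EPAC1 catalysed release of BODIPY-GDP from Rap1B seen as fluorescence loss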", "details": "EPAC1 Rap1B BODIPY-GDP exchange fluorescence; series mostly up to 154 µM", "values": [
      {"smiles": "COc1ccc(Cl)cc1C1CC(=O)Nc2cc3c(cc21)OCCO3", "note": "(centres undefined)", "Potency": "inactive"},
      {"smiles": "COc1ccc(C(=O)NCCn2cc(SCc3cccc(F)c3)c3ccccc32)cc1OC", "Potency": "inactive"},
      {"smiles": "Cc1ccccc1C1(O)c2ccccc2-c2ccccc21", "Potency": "inactive"},
      {"smiles": "Cc1ccccc1OCC(=O)Nc1ccc(C(=O)OCc2cc(=O)n3c(C)csc3n2)cc1", "Potency": "inactive"},
      {"smiles": "COc1ccc(CNc2ncnc3onc(-c4ccc(F)cc4)c23)cc1", "Potency": "inactive"},
      {"smiles": "CCn1c(SCC(=O)c2ccc(O)c(O)c2)nnc1-c1ccccc1OC", "Potency": "inactive"},
      {"smiles": "O=C1CN(C(=O)c2c(F)cccc2Cl)C(c2ccc(F)cc2)c2cc(Br)ccc2N1", "note": "(centres undefined)", "Potency": "inactive"},
      {"smiles": "O=C(Nc1ccc(-c2cn3ccccc3n2)cc1)c1cccs1", "Potency": "inactive"},
      {"smiles": "COC1/C=C/OC2(C)Oc3c(C)c(O)c4c(O)c(c(/C=N/N5CCN(C)CC5)c(O)c4c3C2=O)NC(=O)/C(C)=C/C=C/C(C)C(O)C(C)C(O)C(C)C(OC(C)=O)C1C", "note": "(centres undefined)", "Potency": "inactive"},
      {"smiles": "COc1cccc2cc(/C(=N/O)c3ccccc3)oc12", "Potency": "inactive"},
      {"smiles": "N#C/C(=C\\c1ccc(-c2ccccc2C(=O)O)o1)c1nc2ccccc2[nH]1", "Potency": "inactive"},
      {"smiles": "O=C(Cn1c(=O)c2ccccc2n(CC(=O)Nc2ccc(Cl)cc2)c1=O)NCCc1ccccc1", "Potency": "inactive"},
      {"smiles": "COc1ccc2c(c1)OCC(Cc1ccc(OC)c(OC)c1)C2=O", "note": "(centres undefined)", "Potency": "inactive"},
      {"smiles": "Cc1ccc(C)c(Oc2nc3c(c(=O)n(C)c(=O)n3C)n2Cc2ccccc2)c1", "Potency": "inactive"},
      {"smiles": "O=C(CSc1nc2ccccc2o1)N/N=C/c1ccc(O)c(O)c1", "Potency": "inactive"},
      {"smiles": "COc1ccc2c(c1)Cc1sc(NC(=O)c3ccccc3Br)nc1-2", "Potency": "inactive"},
      {"smiles": "Cc1ccc2c(c1)-c1c(cnn1CC(=O)N1CCN(c3cccc(C(F)(F)F)c3)CC1)CO2", "Potency": "inactive"},
      {"smiles": "CCOC(=O)Nc1cc2c(c(N)n1)N=C(c1ccccc1)CN2", "Potency": "inactive"},
      {"smiles": "O=C(Nc1cccc(S(=O)(=O)NCc2ccco2)c1)c1cc(-c2ccccc2)nc2ccccc12", "Potency": "inactive"},
      {"smiles": "CC(=O)Nc1ccc(Nc2nnc(-c3ccc(O)cc3)c3ccccc23)cc1", "Potency": "inactive"},
      {"smiles": "Cc1ccc(C)c(CN2C(=O)C(O)(c3c[nH]c4ccccc34)c3ccccc32)c1", "note": "(centres undefined)", "Potency": "inactive"},
      {"smiles": "COc1ccc(-c2ccc(C(=O)NC(C)C)c3occc23)c(C)c1", "Potency": "inactive"},
      {"smiles": "Cc1nn(-c2ccccc2)c2nc(N)c(C#N)c(-c3ccc(O)c(O)c3)c12", "Potency": "inactive"},
      {"smiles": "N/C(CSc1nc(-c2ccccc2)c(-c2ccccc2)o1)=N\\O", "Potency": "inactive"},
      {"smiles": "CCOc1ccccc1C(=O)N1CCc2cc(OC)c(OC)cc2C1COc1ccc(OC)cc1", "note": "(centres undefined)", "Potency": "inactive"},
      {"smiles": "Cc1cc[n+](-c2[nH]c(=O)sc2/C=N/N=C(\\[O-])c2ccccc2)cc1", "Potency": "inactive"},
      {"smiles": "Cc1csc2nc(-c3cccc(NC(=O)c4cccc(F)c4)c3)cn12", "Potency": "inactive"},
      {"smiles": "Cc1nn(C)cc1N1C(=O)c2cccc3c(N)ccc(c23)C1=O", "Potency": "112 µM (active)"},
      {"smiles": "Cc1cc(C)c2c(CN3CCCC3)cc(=O)oc2c1", "Potency": "inactive"},
      {"smiles": "O=C(c1ccccc1Cc1ccccc1)N1CCN(S(=O)(=O)c2ccccc2Br)CC1", "Potency": "inactive"},
      {"smiles": "Cc1nc2ccccc2c2oc(C(=O)Nc3ccc4c(c3)OCCO4)cc12", "Potency": "inactive"},
      {"smiles": "CCN1/C(=C\\c2ccc3ccccc3[n+]2CC)Sc2cc(C)ccc21", "Potency": "inactive"},
      {"smiles": "O=[N+]([O-])c1cccc(S(=O)(=O)Nc2cccc(-c3ccc(N4CCCC4)nn3)c2)c1", "Potency": "inactive"},
      {"smiles": "Clc1ccc(OCCn2c(-c3ccco3)nc3ccccc32)cc1", "Potency": "inactive"},
      {"smiles": "O=c1[nH]c(Nc2ccc(F)cc2)cc2ccccc12", "Potency": "inactive"},
      {"smiles": "CCc1ccc(CNC(=O)Cn2nc(C)n3c(cc4cc(C)ccc43)c2=O)cc1", "Potency": "inactive"},
      {"smiles": "O=C(Nc1ccccc1N1CCCCC1)C1=COCCO1", "Potency": "inactive"},
      {"smiles": "COc1ccccc1CN(C)C(=O)C(c1ccccc1)c1ccccc1", "Potency": "inactive"},
      {"smiles": "O=c1c2ccccc2c(C=Nc2ccc(O)cc2)c(O)n1-c1nccs1", "Potency": "inactive"}
    ]}
  ]
}
